D1 antag – human D1 dopamine receptor antagonism; P21728; HEK293 TREx D1 cells, calcium flux, dopamine EC80; active compounds read low; activity change, negative = inhibition, % at 10 µM; actives 3.2% (n = 360,000); in the data active = activity change below about -30%
Target sequence (P21728 whole entry, looked up): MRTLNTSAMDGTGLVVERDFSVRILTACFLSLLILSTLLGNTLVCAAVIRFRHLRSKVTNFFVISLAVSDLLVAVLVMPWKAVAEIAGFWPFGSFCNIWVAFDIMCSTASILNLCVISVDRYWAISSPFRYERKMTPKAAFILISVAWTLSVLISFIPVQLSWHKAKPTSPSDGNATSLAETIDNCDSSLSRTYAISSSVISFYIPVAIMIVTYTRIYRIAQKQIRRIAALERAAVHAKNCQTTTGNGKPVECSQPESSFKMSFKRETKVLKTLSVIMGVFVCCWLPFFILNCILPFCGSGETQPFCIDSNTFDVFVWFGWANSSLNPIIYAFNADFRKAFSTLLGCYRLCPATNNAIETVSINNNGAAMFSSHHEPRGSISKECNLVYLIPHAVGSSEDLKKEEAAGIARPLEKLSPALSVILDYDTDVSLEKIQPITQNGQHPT
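Compound effects on dopamine-evoked calcium signalling were measured in tetracycline-induced HEK293 Trex D1 cells. Dopamine at EC80 followed a 180 s compound pre-read, and fluorescence was tracked kinetically for 180 s more.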
TRHR agonist – activates the human TRH receptor; P34981; TRHR cells, calcium flux fluo-8, FDSS agonist mode; activation, % at 2 µM; actives 0.18% (n = 360,000)
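Fluo-8-loaded TRHR cells; 10 s baseline, compound added, kinetic Ca2+ fluorescence read 1/s, agonist mode.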
TRHR enhancer – allosterically enhances the human TRH receptor. enhancement, % at 2 µM. actives 0.66% (n = 360,000). TRHR cells, fluo-8 calcium fluorescence, EC20 TRH enhancement. AID 493056. P34981; in the data active = enhancement above about 30%
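Enhancer read-out: after compound pinning and an initial kinetic agonist-mode read, an EC20 of TRH (10 nM final) was injected and fluo-8 calcium signal (Ex 480/Em 530) followed at 1 s/cycle for 100 cycles in TRHR-expressing cells.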
D1 PAM – human D1 dopamine receptor positive modulation. HEK293 TREx D1 cells, calcium flux, dopamine EC20 potentiation. potentiation, % at 10 µM. actives 0.036% (n = 360,000). AID 504651; in the data active = potentiation above about 30%
D1 agonist – activates the human D1 dopamine receptor; activation, % at 2 µM; HEK293 T-REx D1 cells, calcium flux, agonist mode; AID 504660; actives 1% (n = 360,000); P21728
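Inducible HEK293 T-REx D1 cells, force-coupled to calcium signalling, were plated at 4000 cells/well with tetracycline and held overnight at 30 C. After no-wash calcium dye loading, compound-evoked calcium rise over 180 s flagged agonists.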
Hits are given with their value; 0 = inactive; - = no result shown; ! = not active in a repeat. Rows were chosen to be rich in hits. Some 4.7% of all compounds tested hit in one or more screens of this group. Rule as the data show it, unless noted: active = activation above about 30%; inactive = the rest.

SMILES	D1 antag	TRHR agonist	TRHR enhancer	D1 PAM	D1 agonist
CCOC(=O)/C(=C/C=C1\Sc2cc(OCC)c(OCC)cc2N1CC)C(C)=O	-30	244	48	0	216
CN(c1nc2ccccc2[nH]c1=O)C1CCCCC1	0	0	0	0	0
Cc1cc(C(=O)C(C)OC(=O)C2=NNC(=O)CC2)c(C)n1-c1ccc(OC(F)F)cc1 (configuration not stated)	0	0	0	0	0
CCOC(=O)C1CCN(C(c2cccc(OC)c2)c2sc3nc(C)nn3c2O)CC1 (configuration not stated)	-30.6	0	0	0	0
Cc1nn(C(=O)c2c(F)cccc2F)c(C)c1S(=O)(=O)N1CCCCCC1	-63	0	0	0	0
CCCCCC(=O)C(=O)c1ccc(O)cc1O	0	0	34	0	0
CCCCC(=O)NC(c1ccc([N+](=O)[O-])cc1)c1c(O)ccc2ccccc12 (configuration not stated)	0	0	0	0	0
COc1cccc(CNC(=O)C(=O)NCC(c2cccs2)S(=O)(=O)c2cccs2)c1 (configuration not stated)	-	0	0	0	0
CNC[C@H](CC1CCCCC1)NC[C@H](Cc1ccccc1)NCCC12CC3CC(CC(C3)C1)C2	0	0	0	0	32.5
CCOC(=O)C1=C(COC(=O)CC(C)c2ccccc2)NC(=O)NC1C (configuration not stated)	0	0	0	0	0
O=[N+]([O-])c1ccc(OCCN2CCNCC2)cc1	0	0	0	0	0
O=C(N/N=C/c1cccc(OC(=O)c2ccco2)c1)c1ccc(F)cc1	0	0	0	0	0
CC1Cc2cc(/C(O)=C3/C(=O)C(=O)N(CCN4CCOCC4)C3c3ccc(C(C)C)cc3)ccc2O1 (configuration not stated)	0	0	0	0	0
O=C1CCCCN1CCCC(=O)N1CCCC(Nc2ccccc2)C1 (configuration not stated)	-51	0	0	0	0
Cc1cc(C)n(-c2ccc(C(=O)Nc3ccc(S(=O)(=O)NCc4ccco4)cc3)cc2)n1	-41	0	0	0	0
COn1c(-c2ccccc2)nc2ccc(Cl)cc21	-65	0	0	0	0
CCN(CC)S(=O)(=O)c1ccc(C(=O)/C=C/c2ccc(-c3ccc([N+](=O)[O-])cc3)o2)cc1	-54	0	0	0	0
CCN(Cc1cccs1)C(=O)CN1C(=O)NC(c2ccccc2)(c2ccccc2)C1=O	0	0	35	0	0
N#C/C(=C(/O)COc1ccccc1)c1nc2ccccc2s1	-42	0	0	0	0
O=C(O)CC1S/C(=N\N=C2CCCCCCC2)N(c2ccccc2)C1=O (configuration not stated)	0	0	0	0	0
CC(=O)Oc1cccc(-c2nc3ccccc3c(=O)o2)c1	0	0	0	0	0
COc1ccccc1-c1cc2nc(C)c(CCC(=O)NCCc3ccc(SC)cc3)c(C)n2n1	-47	0	0	0	0
COC(=O)c1c(N)nc(C)n1-c1ccc(OC)cc1	0	0	0	41	0
Cc1cccc(CSc2ncc(Cl)c(C(=O)Nc3sc4c(c3C#N)CCCC4)n2)c1	0	0	0	0	0
Cc1c(-c2ccccc2)nc2ccccc2c1C(=O)Oc1ccc([N+](=O)[O-])cc1	-33	0	0	0	0
SMILES	D1 antag	TRHR agonist	TRHR enhancer	D1 PAM	D1 agonist
COc1ccc(Cn2nnc3c(=O)[nH]c(C4CCN(C(=O)c5ccc(C)cc5)CC4)nc32)cc1OC	0	0	0	0	0
COc1ccc2oc(C(=O)OCC(=O)Nc3ccc(OC)c(S(N)(=O)=O)c3)c(C)c2c1	0	0	0	0	0
O=S(=O)(NCCc1ccc(Cl)cc1)c1ccc(N2CCCCS2(=O)=O)cc1	-35	0	0	0	0
COc1ccc(CNC(=O)C2CCN(S(=O)(=O)c3ccc(C)cc3)CC2)cc1	0	0	0	0	0
CCc1cc(OCCCCNCc2ccccc2)ccc1Cl	0	0	0	0	51
O=C(/C=C/c1ccc(Cl)cc1Cl)N1CCN(c2ccccc2[N+](=O)[O-])CC1	0	0	0	0	0
Cc1cc(N2CCOCC2)n2ncc(-c3ccc(Cl)cc3)c2n1	-32.7	0	0	0	0
Cc1nnc(NC(=O)CSc2nnc(Cc3cccn3C)n2C)s1	-37	0	0	0	0
COc1ccc2nc(SCC(=O)NC3CCCCC3C)[nH]c2c1 (configuration not stated)	-39.8	0	0	0	0
O=C(N/N=C\c1ccc2c(c1)OCO2)c1ccco1	0	0	0	0	0
CCCc1cc(F)c(S(=O)(=O)N2CCN(S(=O)(=O)c3ccc4c(c3)OCCO4)CC2)cc1F	0	0	0	0	0
Cn1c(/C(C#N)=C(\O)c2cccc(F)c2)nc2ccccc21	0	0	0	0	0
CCOC(=O)C1=C(COC(=O)C(CC)c2ccccc2)NC(=O)NC1C (configuration not stated)	-35.9	0	0	0	0
CCc1ccccc1NC(=O)c1cc(S(=O)(=O)N2CCc3ccccc32)cn1C	0	0	0	0	0
CCN1CCOC(=O)C1CC(=O)Nc1cc(Cl)ccc1C (configuration not stated)	0	0	0	0	0
CSc1ccc(/C=C/c2nc3ccccc3n2S(=O)(=O)c2ccc(Br)cc2)cc1	-30	0	0	0	0
COc1ccc(C)cc1NC(=O)CCS(=O)(=O)c1ccc2c(c1)CC(=O)N2C	-32	0	0	0	0
CCC(=O)N1c2ccccc2CC1C(=O)NCCc1ccc(SC)cc1 (configuration not stated)	0	0	0	0	0
O=S(=O)(NCCC1CC1(Cl)Cl)c1ccc(Cl)cc1 (configuration not stated)	-38	0	0	0	0
CCc1ccccc1NC(=O)C1=CC(c2ccc(OC)c(OC)c2)=NS(=O)(=O)N1C	0	0	0	0	35!
Cc1cc(-c2ccc(C)c(S(=O)(=O)NCc3ccc(Br)cc3)c2)on1	0	0	0	0	0
O=C(NCCc1ccccc1)c1nc(-c2cccs2)no1	-36	0	0	0	0
COC(=O)C(CCSC)NC(=O)C1CCN(c2ncnc3c2nc2n3CCCCC2)CC1 (configuration not stated)	0	0	0	0	0
CSCCC(NC(=O)c1ccc(Cl)cc1)C(=O)OCC(=O)c1ccc[nH]1 (configuration not stated)	-34.5	0	0	0	0
Cc1ccc(C(C)C)c(OCCCNCc2cccnc2)c1	0	0	0	0	0
COc1cc2c(cc1NC(=O)COc1ccc(Cl)cc1Br)oc1ccccc12	0	0	0	0	0
